Test results published in PubChem BioAssay (Tox21).
Values joined by “and” are separate entries in the source; they are usually repeats but may differ in a detail not shown here. Equal entries are not always repeated. Inconclusive results are not listed. Entries that show only a call come without a potency. A structure can be active in one record and inactive in another. Active and inactive are the calls of the source. Unless noted, the call rests on the fitted dose curve; in most records, active means well fitted curve in the direction sought with a large enough effect in the repeat runs; inconclusive means weak or mixed curves; inactive means no such curve, though single readings can be large; an effect the other way counts as inactive or inconclusive.

Columns and labels:
[1] = biological target: Estrogen receptor beta (Homo sapiens) (UniProt Q92731); experiment: qHTS assay to identify small molecule agonists of the estrogen receptor beta (ER-beta) signaling pathway (AID 1259377; active means well fitted activation curve with a large enough effect in the signal ratio in the repeat runs, not every such curve was filed as active; the % refers to the signal ratio)
Method in brief: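 ER-beta-UAS-bla HEK293T (GripTite) cells carrying a UAS-driven beta-lactamase reporter, in medium with 2% charcoal-stripped FBS, were exposed to compounds for 16 hr at 37C; LiveBLAzer B/G FRET substrate was then added and fluorescence read after 2 hours at room temperature.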

[2] = biological target: Estrogen receptor beta (Homo sapiens) (UniProt Q92731); experiment: qHTS assay to identify small molecule antagonists of the estrogen receptor beta (ER-beta) signaling pathway (AID 1259378; active means well fitted inhibition curve with a large enough effect in the signal ratio in the repeat runs, not every such curve was filed as active; the % refers to the signal ratio)
Method in brief: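 ER-beta-UAS-bla HEK293T cells in 2% charcoal-stripped FBS medium treated with compound plus 1nM final 17-beta-estradiol for 16 hr at 37C. Beta-lactamase reporter read by FRET substrate fluorescence after 2 hours at room temperature.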

[3] = qHTS assay to identify small molecule agonists of the androgen receptor (AR) signaling pathway in the presence of an antagonist - cell viability counter screen (AID 1259379); further: series mostly up to about 92 µM; nearly all actives have a fitted effect of over 25% in size
Method in brief: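 MDA-kb2 human breast carcinoma cells (stable MMTV-luciferase, AR/GR responsive) were seeded 3,000 cells/well, pre-incubated 5 hr at 37C without CO2, then given 3.0uM nilutamide and compounds at 15 concentrations for 16 hr. Viability was read by CellTiter-Fluor fluorescence.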

[4] = qHTS assay to identify small molecule agonists of the estrogen receptor beta (ER-beta) signaling pathway - cell viability counter screen (AID 1259380); further: nearly all actives have a fitted effect of over 30% in size; further: potency means the concentration at half of the fitted maximal effect
Method in brief: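 ER-beta-UAS-bla HEK293T cells in medium with 2% charcoal-stripped FBS were preincubated 6 hr at 37C, dosed with compound in DMSO for 16 hr, then after the bla read, CellTiter-Glo was added for 30 min at room temperature; luminescence recorded.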

[5] = biological target: Estrogen receptor (Homo sapiens) (UniProt P03372); experiment: qHTS assay to identify small molecule agonists of the estrogen receptor alpha (ER-alpha) signaling pathway in the presence of an antagonist (AID 1259383; calls by dose curve; further: top concentration of the series differs between compounds; nearly all actives have a fitted effect of over 15% in size)
Method in brief: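 VM7Luc4E2 cells (endogenous full-length ER-alpha, 4×ERE-luciferase) were precultured 5 days in phenol red-free medium with 10% charcoal-stripped FBS, given 10.0nM ICI-182,780 (final), then treated with compounds at 15 concentrations for 22hr at 37C; luminescence read with ONE-Glo.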

[6] = qHTS assay to identify small molecule agonists or antagonists of the thyroid stimulating hormone receptor (TSHR) signaling pathway - wild type cell line counter screen (AID 1259384; calls by dose curve)
Method in brief: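 Wild-type Hek293 cells, 800/well, 18 h at 37C, then compound with Ro20-1724 for 30 min RT. cAMP by HTRF (cAMP-d2/anti-cAMP cryptate), 1 h RT, fluorescence read. 15 concentrations, triplicates.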

[7] = biological target: Thyrotropin receptor (Homo sapiens) (UniProt P16473); experiment: qHTS assay to identify small molecule antagonists of the thyroid stimulating hormone receptor (TSHR) signaling pathway (AID 1259385; calls by dose curve; further: nearly all actives have a fitted effect of over 20% in size)
Method in brief: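 TSHR-HEK293 cells (800/well) plated 18 h, then compounds with Ro20-1724 and TSH at 1.5 ng/mL final, 30 min at room temperature. cAMP quantified by HTRF (cAMP-d2/anti-cAMP-cryptate, 1 h); 15 concentrations in triplicate.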

[8] = qHTS assay to identify small molecule agonists of the estrogen receptor alpha (ER-alpha) signaling pathway in the presence of an antagonist - cell viability counter screen (AID 1259386);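 further: cells exposed to compounds for 22 h at 37 °C before the viability read; nearly all actives have a fitted effect of over 30% in size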; further: potency means the concentration at half of the fitted maximal effect
Method in brief: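 VM7Luc4E2 cells (endogenous full-length ER-alpha, 4×ERE-luciferase) were held 5 days in phenol red-free medium with 10% charcoal-stripped FBS, plated, then given 10.0nM ICI-182,780 and compounds at 15 concentrations for 22hr at 37C; viability read by CellTiter-Fluor fluorescence.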

[9] = biological target: Progesterone receptor (Homo sapiens) (UniProt P06401); experiment: qHTS assay to identify small molecule agonists of the progesterone receptor (PR) signaling pathway (AID 1346784; calls by dose curve; further: nearly all actives have a fitted effect of over 30% in size)
Method in brief: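 PR-UAS-bla HEK 293T cells carrying a UAS-driven beta-lactamase reporter were seeded in medium with 2% charcoal-stripped FBS, preincubated 6 hr at 37C, then exposed to compounds in DMSO for 16 hr; agonism was read by LiveBLAzer B/G FRET fluorescence.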

[10] = qHTS assay to identify small molecule antagonists of the progesterone receptor (PR) signaling pathway - cell viability counter screen (AID 1346798); further: series mostly up to about 92 µM; nearly all actives have a fitted effect of over 50% in size
Method in brief: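 PR-UAS-bla HEK293T cells in medium with 2% charcoal-stripped FBS were treated with compounds plus R5020 for 16 hr at 37C. Cell viability was then read by CellTiter-Glo luminescence after 30 min at room temperature in the same wells.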

[11] = qHTS assay to identify small molecule agonists of the progesterone receptor (PR) signaling pathway - cell viability counter screen (AID 1346799; calls by dose curve; further: nearly all actives have a fitted effect of over 45% in size)
Method in brief: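 PR-UAS-bla HEK293T cells, 3,000 per well in medium with 2% charcoal-stripped FBS, were preincubated 6 hr at 37C, then exposed to compounds for 16 hr; viability was read as CellTiter-Glo luminescence after 30 min at room temperature.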

[12] = qHTS assay to identify small molecule antagonists of the TGF-beta/Smad signaling pathway - cell viability counter screen (AID 1346824); further: nearly all actives have a fitted effect of over 50% in size
Method in brief: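 SBE-bla HEK 293T cells, incubated overnight, then compound plus 0.25 ng/mL TGF-beta1 (stock added) for 5 hr at 37 C. Viability was read in the same wells by CellTiter-Glo luminescence after 30 min at room temperature.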

[13] = qHTS assay to identify small molecule agonists of the TGF-beta/Smad signaling pathway - cell viability counter screen (AID 1346829); further: top concentration of the series differs between compounds; nearly all actives have a fitted effect of over 45% in size
Method in brief: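 Tox21 qHTS format: SBE-bla HEK 293T cells treated with DMSO-dissolved compounds for 5 hr; CellTiter-Glo luminescence after 30 min at room temperature.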

[14] = qHTS assay to identify small molecule agonists of the TGF-beta/Smad signaling pathway (AID 1346859; active means well fitted activation curve with a large enough effect in the signal ratio in the repeat runs, not every such curve was filed as active; the % refers to the signal ratio; further: series mostly up to about 77 µM)
Method in brief: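 HEK 293T cells stably carrying a beta-lactamase reporter driven by the Smad binding element were seeded overnight, exposed to DMSO-dissolved compounds for 5 hr at 37 C, 5% CO2, then loaded with FRET substrate for 2 hr at room temperature.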

[15] = Human pregnane X receptor (PXR) small molecule agonists, qHTS cell viability counter screen (AID 1346977); further: nearly all actives have a fitted effect of over 50% in size; further: potency means the concentration at half of the fitted maximal effect
Method in brief: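 PXR-Luc HepG2 cells in medium with 5% charcoal-stripped FBS were pre-incubated 5hr, then exposed to compounds for 24hr at 37C. Viability was read in the same wells by CellTiter-Fluor fluorescence, reagent added after 23hr with a 1hr incubation.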

[16] = biological target: Androgen receptor (Homo sapiens) (UniProt P10275); experiment: qHTS assay to identify small molecule agonists of the androgen receptor (AR) signaling pathway in the presence of an antagonist (AID 1259381; calls by dose curve; further: nearly all actives have a fitted effect of over 15% in size)
Method in brief: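 MDA-kb2 human breast carcinoma cells carrying an MMTV-luciferase reporter (AR- and GR-responsive) were treated with compounds at 15 concentrations plus 3.0uM final nilutamide for 16hr at 37C without CO2; luminescence was read after ONE-Glo addition.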

[17] = biological target: Progesterone receptor (Homo sapiens) (UniProt P06401); experiment: qHTS assay to identify small molecule antagonists of the progesterone receptor (PR) signaling pathway (AID 1346795; active means well fitted inhibition curve with a large enough effect in the signal ratio in the repeat runs, not every such curve was filed as active; the % refers to the signal ratio; further: potency means the concentration at half of the fitted maximal effect)
Method in brief: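 PR-UAS-bla HEK293T cells carrying a UAS-driven beta-lactamase reporter were plated in medium with 2% charcoal-stripped FBS and rested 6 hr at 37C. Compounds were added with 1 nM R5020 (final) for 16 hr, then FRET substrate loaded 2 hr at room temperature.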

[18] = biological target: Thyrotropin-releasing hormone receptor (Homo sapiens) (UniProt P34981); experiment: qHTS assay to identify small molecule antagonists of the thyrotropin-releasing hormone receptor (TRHR) signaling pathway (AID 1346877; active means well fitted inhibition curve with a large enough effect in the repeat runs, not every such curve was filed as active; further: series mostly up to about 51 µM)
Method in brief: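 TRHR-expressing HEK293 cells were seeded, cultured 18 h at 37 °C, then loaded with calcium dye for 2 h. Compounds were pre-incubated 5 min at room temperature before 1 nM TRH (final) was added, and kinetic fluorescence was recorded for 3 min.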

[19] = qHTS assay to identify small molecule antagonists of the estrogen receptor beta (ER-beta) signaling pathway - cell viability counter screen (AID 1259382); further: series mostly up to about 92 µM; nearly all actives have a fitted effect of over 55% in size
Method in brief: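 ER-beta-UAS-bla HEK293T cells (2,000/well, 2% charcoal-stripped FBS) were pre-incubated 6 hr at 37C, then given compound plus 1nM final 17-beta-estradiol for 16 hr. Viability was read in the same wells by CellTiter-Glo luminescence after 30 min at room temperature.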

[20] = biological target: Thyrotropin-releasing hormone receptor (Homo sapiens) (UniProt P34981); experiment: qHTS assay to identify small molecule agonists of the thyrotropin-releasing hormone receptor (TRHR) signaling pathway (AID 1346891; calls by dose curve; further: series mostly up to about 58 µM)
Method in brief: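 TRHR-expressing HEK293 cells were plated 18 h at 37 °C/5% CO2, loaded with calcium dye 2 h at 37 °C, then given compound in DMSO; fluorescence was read kinetically for 3 min at 1 s intervals.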

Chain of Estrogen receptor beta (Homo sapiens) (Q92731 whole entry, looked up): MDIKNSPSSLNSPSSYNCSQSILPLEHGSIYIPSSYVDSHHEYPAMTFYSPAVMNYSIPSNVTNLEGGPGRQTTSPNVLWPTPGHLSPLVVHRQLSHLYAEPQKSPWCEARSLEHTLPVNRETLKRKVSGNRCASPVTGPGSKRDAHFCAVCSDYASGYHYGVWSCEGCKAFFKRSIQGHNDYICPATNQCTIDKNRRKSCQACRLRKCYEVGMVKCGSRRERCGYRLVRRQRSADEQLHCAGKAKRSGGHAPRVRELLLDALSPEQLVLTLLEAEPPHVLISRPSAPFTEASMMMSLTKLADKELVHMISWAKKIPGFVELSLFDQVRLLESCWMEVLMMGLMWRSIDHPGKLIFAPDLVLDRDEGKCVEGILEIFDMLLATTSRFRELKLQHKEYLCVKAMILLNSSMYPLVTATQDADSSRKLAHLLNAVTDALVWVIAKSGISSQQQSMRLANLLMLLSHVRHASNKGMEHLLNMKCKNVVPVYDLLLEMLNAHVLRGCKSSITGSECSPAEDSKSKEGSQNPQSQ
Chain of Thyrotropin receptor (Homo sapiens) (P16473 whole entry, looked up): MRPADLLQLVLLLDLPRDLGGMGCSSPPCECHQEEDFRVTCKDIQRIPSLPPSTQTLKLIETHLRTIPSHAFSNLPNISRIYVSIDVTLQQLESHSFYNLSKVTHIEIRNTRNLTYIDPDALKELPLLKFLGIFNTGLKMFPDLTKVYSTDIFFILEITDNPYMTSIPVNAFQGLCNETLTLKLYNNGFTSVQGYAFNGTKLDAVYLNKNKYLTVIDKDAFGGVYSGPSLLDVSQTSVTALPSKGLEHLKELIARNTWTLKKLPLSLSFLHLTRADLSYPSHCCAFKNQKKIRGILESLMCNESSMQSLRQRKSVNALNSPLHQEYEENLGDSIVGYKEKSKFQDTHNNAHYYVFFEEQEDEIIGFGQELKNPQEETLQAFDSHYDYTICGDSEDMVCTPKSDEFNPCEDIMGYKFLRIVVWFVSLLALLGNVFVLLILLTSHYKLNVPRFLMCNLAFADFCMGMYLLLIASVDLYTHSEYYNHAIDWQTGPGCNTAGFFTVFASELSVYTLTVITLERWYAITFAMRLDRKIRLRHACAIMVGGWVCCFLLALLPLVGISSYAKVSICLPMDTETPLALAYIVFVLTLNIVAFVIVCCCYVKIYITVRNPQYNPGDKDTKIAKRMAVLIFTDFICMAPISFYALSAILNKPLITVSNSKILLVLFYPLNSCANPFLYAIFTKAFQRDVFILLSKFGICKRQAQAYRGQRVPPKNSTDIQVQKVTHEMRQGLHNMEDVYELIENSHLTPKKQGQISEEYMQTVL
Chain of Progesterone receptor (Homo sapiens) (P06401 whole entry, looked up): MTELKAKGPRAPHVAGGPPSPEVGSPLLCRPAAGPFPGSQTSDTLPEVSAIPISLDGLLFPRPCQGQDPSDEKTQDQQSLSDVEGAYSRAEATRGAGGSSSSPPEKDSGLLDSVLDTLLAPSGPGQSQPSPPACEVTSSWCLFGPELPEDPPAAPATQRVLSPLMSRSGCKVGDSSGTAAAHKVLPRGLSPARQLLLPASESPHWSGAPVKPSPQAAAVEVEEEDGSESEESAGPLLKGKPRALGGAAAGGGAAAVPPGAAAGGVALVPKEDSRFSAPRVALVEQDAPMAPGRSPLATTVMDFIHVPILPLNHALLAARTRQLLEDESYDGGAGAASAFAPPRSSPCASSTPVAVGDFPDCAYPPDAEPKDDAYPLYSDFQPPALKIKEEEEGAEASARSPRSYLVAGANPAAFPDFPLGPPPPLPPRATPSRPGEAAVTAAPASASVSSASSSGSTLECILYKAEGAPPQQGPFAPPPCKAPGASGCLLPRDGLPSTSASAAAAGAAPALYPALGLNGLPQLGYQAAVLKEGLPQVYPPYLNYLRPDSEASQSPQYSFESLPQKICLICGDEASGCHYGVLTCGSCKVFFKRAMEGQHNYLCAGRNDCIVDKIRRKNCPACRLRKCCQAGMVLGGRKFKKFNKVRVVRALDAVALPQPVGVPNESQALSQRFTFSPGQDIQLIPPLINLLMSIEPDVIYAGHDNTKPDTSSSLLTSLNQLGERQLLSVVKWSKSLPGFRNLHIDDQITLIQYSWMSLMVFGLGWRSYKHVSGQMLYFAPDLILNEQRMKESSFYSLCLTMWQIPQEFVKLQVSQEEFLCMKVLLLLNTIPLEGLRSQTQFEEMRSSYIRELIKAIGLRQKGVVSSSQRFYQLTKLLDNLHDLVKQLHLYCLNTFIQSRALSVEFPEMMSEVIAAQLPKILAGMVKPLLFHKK
Chain of Androgen receptor (Homo sapiens) (P10275 whole entry, looked up): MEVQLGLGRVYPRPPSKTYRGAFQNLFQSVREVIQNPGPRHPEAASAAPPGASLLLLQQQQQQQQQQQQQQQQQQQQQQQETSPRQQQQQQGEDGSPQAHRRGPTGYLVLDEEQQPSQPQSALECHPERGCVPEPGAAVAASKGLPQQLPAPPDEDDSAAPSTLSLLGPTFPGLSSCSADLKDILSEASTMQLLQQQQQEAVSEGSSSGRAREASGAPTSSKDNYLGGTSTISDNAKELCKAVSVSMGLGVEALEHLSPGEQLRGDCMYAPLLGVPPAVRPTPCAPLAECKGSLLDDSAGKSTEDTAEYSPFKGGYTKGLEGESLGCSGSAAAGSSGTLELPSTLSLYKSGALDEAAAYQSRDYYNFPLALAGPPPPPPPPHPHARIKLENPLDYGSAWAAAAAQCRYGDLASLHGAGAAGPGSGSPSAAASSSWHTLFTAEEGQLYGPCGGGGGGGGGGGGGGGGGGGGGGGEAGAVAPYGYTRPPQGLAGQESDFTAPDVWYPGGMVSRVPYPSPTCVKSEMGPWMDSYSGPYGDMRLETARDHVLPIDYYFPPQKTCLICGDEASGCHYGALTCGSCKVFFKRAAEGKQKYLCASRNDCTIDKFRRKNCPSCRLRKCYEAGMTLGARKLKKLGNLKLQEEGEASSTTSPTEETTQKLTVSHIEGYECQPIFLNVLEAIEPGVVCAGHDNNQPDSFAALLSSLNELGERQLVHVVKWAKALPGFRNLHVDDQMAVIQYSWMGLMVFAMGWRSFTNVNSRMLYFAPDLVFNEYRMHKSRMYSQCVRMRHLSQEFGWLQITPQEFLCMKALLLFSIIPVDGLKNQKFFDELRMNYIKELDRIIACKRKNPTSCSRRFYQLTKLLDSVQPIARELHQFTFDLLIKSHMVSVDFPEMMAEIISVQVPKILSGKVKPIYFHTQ
Chain of Estrogen receptor (Homo sapiens) (P03372 whole entry, looked up): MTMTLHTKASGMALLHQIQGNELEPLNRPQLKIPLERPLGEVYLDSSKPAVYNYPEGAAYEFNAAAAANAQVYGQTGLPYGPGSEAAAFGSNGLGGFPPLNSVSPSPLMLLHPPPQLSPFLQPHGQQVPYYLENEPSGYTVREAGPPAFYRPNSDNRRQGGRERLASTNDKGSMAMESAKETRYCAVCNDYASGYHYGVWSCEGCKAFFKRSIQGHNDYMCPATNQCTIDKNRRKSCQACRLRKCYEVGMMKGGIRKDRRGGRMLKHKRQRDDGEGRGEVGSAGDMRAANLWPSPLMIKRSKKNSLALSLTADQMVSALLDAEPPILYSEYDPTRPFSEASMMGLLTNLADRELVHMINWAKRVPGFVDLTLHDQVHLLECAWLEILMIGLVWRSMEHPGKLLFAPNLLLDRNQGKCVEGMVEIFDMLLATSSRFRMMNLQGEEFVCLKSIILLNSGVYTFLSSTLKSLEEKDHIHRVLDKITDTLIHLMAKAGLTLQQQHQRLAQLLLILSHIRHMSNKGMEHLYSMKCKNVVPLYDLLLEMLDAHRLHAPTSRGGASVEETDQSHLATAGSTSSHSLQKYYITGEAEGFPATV
Chain of Thyrotropin-releasing hormone receptor (Homo sapiens) (P34981 whole entry, looked up): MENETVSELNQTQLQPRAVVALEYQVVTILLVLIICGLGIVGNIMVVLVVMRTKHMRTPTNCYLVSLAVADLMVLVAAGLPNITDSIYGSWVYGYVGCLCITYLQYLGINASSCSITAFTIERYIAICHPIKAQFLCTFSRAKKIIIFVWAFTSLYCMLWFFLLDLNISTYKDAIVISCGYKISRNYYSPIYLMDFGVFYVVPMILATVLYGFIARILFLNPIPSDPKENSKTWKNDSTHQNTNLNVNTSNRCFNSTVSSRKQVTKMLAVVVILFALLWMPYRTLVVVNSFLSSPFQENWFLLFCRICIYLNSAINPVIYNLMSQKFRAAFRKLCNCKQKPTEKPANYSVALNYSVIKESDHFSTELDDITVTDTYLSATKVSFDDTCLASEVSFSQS

Structure (SMILES) | outcome [1] | Potency [2] | Potency [3] | Potency [4] | Potency [5] | Potency [6] | outcome [7] | Potency [8] | Potency [9] | Potency [10] | Potency [11] | Potency [12] | Potency [13] | outcome [14] | Potency [15] | outcome [16] | Potency [17] | outcome [18] | Potency [19] | Potency [20]
C[C@]12C=CC(=O)C=C1CC[C@@H]1[C@@H]2C(=O)C[C@@]2(C)[C@H]1CC[C@]2(O)C(=O)CO | inactive | inactive | inactive | inactive | inactive | inactive | inactive | inactive | inactive | inactive | inactive | inactive | inactive | inactive | inactive |  |  |  |  | 
C[C@]12CC[C@@H]3c4ccc(O)cc4C[C@@H](CCCCCCCCCS(=O)CCCC(F)(F)C(F)(F)F)[C@H]3[C@@H]1CC[C@@H]2O (some centres undefined) | inactive |  | inactive | 9.68 µM (active) and 14.3 µM (active) and 8.41 µM (active) |  | inactive | inactive | inactive | inactive | inactive |  | inactive | inactive | inactive | inactive | inactive | 1720 nM (active) | inactive |  | 
c1ccc2[nH]c(-c3cscn3)nc2c1 | inactive | inactive |  | inactive | inactive | inactive | inactive | inactive | inactive | inactive | inactive | inactive |  | inactive | inactive | inactive | inactive | inactive | inactive | 
COC(=O)c1ccc(O)cc1 | inactive | inactive |  | inactive | inactive | inactive | inactive | inactive | inactive | inactive |  | inactive |  | inactive | inactive |  | inactive | inactive | inactive | inactive
COc1cc(O)c(C(=O)c2ccccc2)cc1S(=O)(=O)O | inactive | inactive |  | inactive | inactive | inactive | inactive | inactive | inactive | inactive | inactive | inactive | inactive | inactive | inactive | inactive | inactive | inactive |  | 
CN(C)C=O | inactive | inactive |  | inactive | inactive | inactive | inactive | inactive | inactive | inactive | inactive | inactive |  | inactive | inactive |  | inactive | inactive |  | 
CCCCCCCCCCCCCCCCCC(=O)OCC(O)CO (centres undefined) | inactive | inactive |  | inactive | inactive | inactive | inactive | inactive | inactive | inactive | inactive | inactive | inactive | inactive | inactive |  | inactive | inactive | inactive | inactive
CCOC(=O)C(C)(C)Oc1ccc(Cl)cc1 | inactive | inactive |  | inactive | inactive | inactive | inactive | inactive | inactive | inactive |  | inactive |  | inactive | inactive |  | inactive | inactive |  | inactive
NC(=O)c1ccc([N+](=O)[O-])cc1Cl | inactive | inactive |  | inactive |  | inactive | inactive | inactive | inactive | inactive | inactive | inactive |  | inactive | inactive |  | inactive | inactive | inactive | inactive
NC(=O)N/N=C/c1ccc([N+](=O)[O-])o1 | inactive | inactive |  | inactive | inactive | inactive | inactive | inactive and 61.1 µM (active) | inactive | inactive |  | inactive |  | inactive | inactive and 27.3 µM (active) and 26.6 µM (active) |  | inactive | inactive | inactive | 
NC(N)=NC(N)=NCCc1ccccc1 | inactive | inactive |  | inactive | inactive | inactive | inactive | inactive | inactive |  |  | inactive |  | inactive |  |  | inactive |  | inactive | 
CCCCCCCC(=O)OCC(O)CO (centres undefined) | inactive | inactive |  | inactive |  | inactive | inactive | inactive | inactive | inactive |  | inactive | inactive | inactive | inactive |  | inactive | inactive | inactive | inactive
C1CNCCN1 | inactive | inactive |  | inactive | inactive | inactive | inactive | inactive | inactive | inactive |  | inactive | inactive | inactive | inactive |  | inactive | inactive | inactive | 
O=C(O)CCCCC1CCSS1 (centres undefined) | inactive | inactive |  | inactive | inactive | inactive | inactive | inactive | inactive | inactive |  | inactive | inactive | inactive | inactive |  | inactive | inactive |  | inactive
